Records with an inconclusive call do not appear. Activity calls are given as the source filed them. The call rests on the fitted dose curve; in most records, active means well fitted inhibition curve with a large enough effect; inconclusive means small, poorly fitted or top-dose-only effect; inactive means flat fitted curve, though single readings scatter.
Key:
Assay in all cases: qHTS profiling for inhibitors of Plasmodium falciparum proliferation (AID 504749); further: nearly all actives have a fitted effect of over 60% in size
Conditions in all cases: P. falciparum in erythrocytes, SYBR Green DNA, 72 h; series mostly up to 28.7 µM
AS120 = tested on: AS120
Summary of the method: (§1)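 P. falciparum-infected erythrocytes (0.3% parasitemia, 2.5% hematocrit final) were exposed to compounds for 72 h at 37 C in 5% CO2, then lysed with SYBR Green buffer overnight at room temperature; parasite DNA fluorescence was normalized to artemisinin and DMSO controls.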

ATS189 = tested on: ATS189
Summary of the method: as §1

ATS95 = tested on: ATS95
Summary of the method: as §1

C2A = tested on: C2A
Summary of the method: as §1

CP185 = tested on: CP185
Summary of the method: as §1

CP191 = tested on: CP191
Summary of the method: as §1

CP192 = tested on: CP192
Summary of the method: as §1

CP194 = tested on: CP194
Summary of the method: as §1

CP201 = tested on: CP201
Summary of the method: as §1

CP203 = tested on: CP203
Summary of the method: as §1

CP211 = tested on: CP211
Summary of the method: as §1

CP215 = tested on: CP215
Summary of the method: as §1

CP217 = tested on: CP217
Summary of the method: as §1

CP237 = tested on: CP237
Summary of the method: as §1

CP238 = tested on: CP238
Summary of the method: as §1

CP247 = tested on: CP247
Summary of the method: as §1

CP250 = tested on: CP250
Summary of the method: as §1

CP252 = tested on: CP252
Summary of the method: as §1

CP256 = tested on: CP256
Summary of the method: as §1

CP260 = tested on: CP260
Summary of the method: as §1

Measured: Potency

COC(=O)[C@@H]1[C@@H]2C[C@H]3c4[nH]c5ccccc5c4CCN3C[C@@H]2CC[C@@H]1O
inactive: all assays above

C[C@@H](C(=O)O)c1ccc(-c2ccccc2)c(F)c1
inactive: all assays above

Source: PubChem BioAssay (NCATS)
